Assay results taken from paper PMC7819943, “Rice protein-binding microarrays: a tool to detect cis-acting elements near promoter regions in rice”.
Whole data set: some 39,000 sequences, median “fluorescence intensity (a.u.)” near 4,300, cut for the highest 2% near 39,000. For the sample, the highest values were picked, then their nearest neighbours and some sequences at random.

Target: T1, OsSMF1 (Oryza sativa, UniProt Q6ZLB0 1-436)
T1 sequence: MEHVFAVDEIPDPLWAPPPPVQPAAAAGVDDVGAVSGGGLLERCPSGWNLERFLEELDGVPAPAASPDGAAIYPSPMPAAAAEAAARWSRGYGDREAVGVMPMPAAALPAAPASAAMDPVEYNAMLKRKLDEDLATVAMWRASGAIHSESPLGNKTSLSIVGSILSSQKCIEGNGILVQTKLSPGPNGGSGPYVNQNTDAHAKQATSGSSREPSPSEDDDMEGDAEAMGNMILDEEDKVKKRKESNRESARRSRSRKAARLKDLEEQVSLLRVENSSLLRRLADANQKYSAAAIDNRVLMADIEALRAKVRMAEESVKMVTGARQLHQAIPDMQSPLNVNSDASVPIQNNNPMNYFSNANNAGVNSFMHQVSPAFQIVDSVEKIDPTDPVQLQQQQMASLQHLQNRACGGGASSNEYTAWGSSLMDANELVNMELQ
Assay: protein-binding microarray (RPBM); PBS, 2% BSA, 51.3 ng/ul salmon testes DNA, 50 uM zinc acetate, 200 nM TF, 25 C, 1 h; high values mean tight binding
Conditions: protein: recombinant; tags: N-terminal polyhistidine and DsRed monomer fusion (pET32a); chain copies: 2; label: CyDye5-dUTP incorporated in the synthesized complementary strand; 3' TTTTT single-stranded linker to array surface; dsDNA, one strand shown
Method in brief: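 Using Ni–NTA, transcription factors fused N-terminally to polyhistidine and DsRed were purified after expression in E. coli BL21-CodonPlus. These were incubated at 200 nM with a blocked, double-stranded custom Agilent array for 1 h at 25 °C in a buffer containing 50 µM zinc acetate, and the array was washed. The binding signal is per-feature fluorescence intensity (arbitrary units) on an Axon 4000B scanner.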

Question: Which binding signal does the source give for “GAGGGGTTACGCGTTAGGCGCTGCCACGTGTATCGATCGGCGGAGTCACCTAGTGCAG” here?
Answer: 21900 fluorescence intensity (a.u.)

Question: “ACGGACGGGCGTCGGCGCGGGCGATGACGGACTGACGACGCGGAGTCACCTAGTGCAG” was tested. Which binding signal did it give?
Answer: 3490 fluorescence intensity (a.u.)

Question: Which binding signal does the source give for “ACCGGCTCACTTATGCGCGCGCGGCGCTGAGGTGGCCGCACGGAGTCACCTAGTGCAG” here?
Answer: 5200 fluorescence intensity (a.u.)

Question: “GGCGGTGCTGGTGGAGGCGGTGGTCTCGGAGGTGGAGCAGCGGAGTCACCTAGTGCAG” was tested. Which binding signal did it give?
Answer: 46000 fluorescence intensity (a.u.)

Question: With “GCGGAGGCCGCCGGCTGACGTGGCTCCCAACGGCCGGGAGCGGAGTCACCTAGTGCAG” as the sequence, how does the binding signal read?
Answer: 21200 fluorescence intensity (a.u.)

Question: “GTCCGTCTTGTTTTCTCCTGCGTCACAATTGTCCCGTATTCGGAGTCACCTAGTGCAG” was tested. Which binding signal did it give?
Answer: 4280 fluorescence intensity (a.u.)

Question: With “GGTCGATGATGATGATGACGACGACGAGAGGAGGAGAGATCGGAGTCACCTAGTGCAG” as the sequence, how does the binding signal read?
Answer: 3820 fluorescence intensity (a.u.)

Question: For “TCGGATCGAATTGCCACGTAAGCGCCACGTCGATGCCACACGGAGTCACCTAGTGCAG”, which binding signal is on record?
Answer: 33000 fluorescence intensity (a.u.)

Question: With “TCTGACGGGCGATGACGACGACGACGGTGCAAAAGCCTGACGGAGTCACCTAGTGCAG” as the sequence, how does the binding signal read?
Answer: 3310 fluorescence intensity (a.u.)

Question: Which binding signal does the source give for “TTTCCGCTATCGCGGTGCGCGCGGAAGGCCCCGCTGCGGCCGGAGTCACCTAGTGCAG” here?
Answer: 39200 fluorescence intensity (a.u.)

Question: For “CACCATTTTGGGCCGACACATCAAGCAGGCCAACGCGCAGCGGAGTCACCTAGTGCAG”, which binding signal is on record?
Answer: 3300 fluorescence intensity (a.u.)

Question: For “GCTGGTAAAGCGGTGCGCCGGTGCCGCCACGTCCTCGCACCGGAGTCACCTAGTGCAG”, which binding signal is on record?
Answer: 15100 fluorescence intensity (a.u.)

Question: How did the binding signal turn out when “TGTTGCTCGGCCAAACGTACACACAGTTCGTTATATATCGCGGAGTCACCTAGTGCAG” was run?
Answer: 12100 fluorescence intensity (a.u.)

Question: “GCTATTTATCTCATATGATGTCTTGGATGTTGTGTAGAAACGGAGTCACCTAGTGCAG” was tested. Which binding signal did it give?
Answer: 40600 fluorescence intensity (a.u.)

Question: Which binding signal does the source give for “TATAATGTTTGGGTGCGTTTAATTCTATTTGAATTACACTCGGAGTCACCTAGTGCAG” here?
Answer: 48000 fluorescence intensity (a.u.)

Question: For “AGCTTCGGAGGCTGTACACGTAATGTGGTCGCTTGTTTGTCGGAGTCACCTAGTGCAG”, which binding signal is on record?
Answer: 9220 fluorescence intensity (a.u.)

Question: How did the binding signal turn out when “GACCTCGCGAACAGCCCACACGTACGTTACTGACGCCATACGGAGTCACCTAGTGCAG” was run?
Answer: 4360 fluorescence intensity (a.u.)

Question: Which binding signal does the source give for “ATATACATATACATATATATACACACACACGTATACATAGCGGAGTCACCTAGTGCAG” here?
Answer: 4840 fluorescence intensity (a.u.)

Question: “GACTGTACACATGAAGGAACATATGTGCTGAAATACTGTACGGAGTCACCTAGTGCAG” was tested. Which binding signal did it give?
Answer: 26100 fluorescence intensity (a.u.)

Question: For “TGAATCTATACACTCTTCTATTCAGATTCGTTGTACTATGCGGAGTCACCTAGTGCAG”, which binding signal is on record?
Answer: 3870 fluorescence intensity (a.u.)

Question: With “TTTGATCACCGGTCCGGTCTTAATAACTATGTGGCAGACGCGGAGTCACCTAGTGCAG” as the sequence, how does the binding signal read?
Answer: 3660 fluorescence intensity (a.u.)

Question: For “GCTAGGTTCAACGTCATGCCTCATGTTGTCTATTGCTGTTCGGAGTCACCTAGTGCAG”, which binding signal is on record?
Answer: 4070 fluorescence intensity (a.u.)

Question: “GCGCGTTGCTGCTGACTCCGGAGCAAAATCGAGCGAGCGCCGGAGTCACCTAGTGCAG” was tested. Which binding signal did it give?
Answer: 3360 fluorescence intensity (a.u.)

Question: For “GATAGGCAAAGCTTCGAACTTTGGGCTGAAAACAAATTTTCGGAGTCACCTAGTGCAG”, which binding signal is on record?
Answer: 28400 fluorescence intensity (a.u.)

Question: For “CCATCTCCGACGAATGATGCTTTGACACTTAATGCTGCGTCGGAGTCACCTAGTGCAG”, which binding signal is on record?
Answer: 3350 fluorescence intensity (a.u.)

Question: For “GTGTGCTGTGTGTGGTCTGAGATGATGTGTACTGCTGCTACGGAGTCACCTAGTGCAG”, which binding signal is on record?
Answer: 3950 fluorescence intensity (a.u.)

Question: How did the binding signal turn out when “AGGGCGCTTTTGGCTGACATGGCGCCTACGTGGCTTGTTTCGGAGTCACCTAGTGCAG” was run?
Answer: 28100 fluorescence intensity (a.u.)

Question: Which binding signal does the source give for “GGCGCCAGCCCCGGTGCCGGGGAGTGTGGCGGAGCGGGAGCGGAGTCACCTAGTGCAG” here?
Answer: 3910 fluorescence intensity (a.u.)

Question: “TAGTCCAATCCATCGTGTTTCCACGTGGCGACCCAACCCCCGGAGTCACCTAGTGCAG” was tested. Which binding signal did it give?
Answer: 40000 fluorescence intensity (a.u.)

Question: How did the binding signal turn out when “GCTGAGCTGAGCTGATATGATCAACACAGTGCAGACTTGGCGGAGTCACCTAGTGCAG” was run?
Answer: 3710 fluorescence intensity (a.u.)

Question: “TTTAATTCAAATGCCACCTAAGCACCACGTCAGCGAAACCCGGAGTCACCTAGTGCAG” was tested. Which binding signal did it give?
Answer: 42600 fluorescence intensity (a.u.)

Question: How did the binding signal turn out when “AAGTAGTGTCTATGGTGCCATGTCAATAGGACATCATAATCGGAGTCACCTAGTGCAG” was run?
Answer: 3920 fluorescence intensity (a.u.)

Question: For “CTCCATTTTCTCCGGTTTTCGCCGCAGAGTAGGAGCTGAACGGAGTCACCTAGTGCAG”, which binding signal is on record?
Answer: 21400 fluorescence intensity (a.u.)

Question: “GCGTACGGCTGCCTAATGCAGAGCCTGACGTGGCGAGCTGCGGAGTCACCTAGTGCAG” was tested. Which binding signal did it give?
Answer: 17400 fluorescence intensity (a.u.)

Question: How did the binding signal turn out when “TTTGTGGTTGGAGGTTATGAATCATACTCGAGGCATAGTTCGGAGTCACCTAGTGCAG” was run?
Answer: 22000 fluorescence intensity (a.u.)

Question: Which binding signal does the source give for “TGCAGCGCCCTCAGCGTTTTGCGCTGCCGTGGCCATCACGCGGAGTCACCTAGTGCAG” here?
Answer: 4300 fluorescence intensity (a.u.)

Question: “TTACTACACGGATCGCGGTCACGTCACGTGGTCCATAGTCCGGAGTCACCTAGTGCAG” was tested. Which binding signal did it give?
Answer: 6690 fluorescence intensity (a.u.)

Question: How did the binding signal turn out when “GATCTAGCCGACTCGATCCCGCCGATGACGATTCCATCCCCGGAGTCACCTAGTGCAG” was run?
Answer: 39300 fluorescence intensity (a.u.)

Question: Which binding signal does the source give for “CCAGTTAGGCCCACGAGTAGGTGGAACGACCACCTCACGGCGGAGTCACCTAGTGCAG” here?
Answer: 3710 fluorescence intensity (a.u.)

Question: For “CATAATTAGCGGTTGATTACTGTAGCATCACTGTAACAAACGGAGTCACCTAGTGCAG”, which binding signal is on record?
Answer: 3730 fluorescence intensity (a.u.)

Question: “GCCACCGCTGCATCATCCCGCCTGTCTGCCTGCGCGCGCCCGGAGTCACCTAGTGCAG” was tested. Which binding signal did it give?
Answer: 3430 fluorescence intensity (a.u.)

Question: For “TGTACACGCGCAGGGCGGCCCTGGCGTTGCTGACGTGGCGCGGAGTCACCTAGTGCAG”, which binding signal is on record?
Answer: 42500 fluorescence intensity (a.u.)

Question: For “CTAGACGCCGGCGACGACGAGGGTGGTTGGGTTGTGGATACGGAGTCACCTAGTGCAG”, which binding signal is on record?
Answer: 3740 fluorescence intensity (a.u.)
